# Experimental data published in PubChem BioAssay AID430 (Sanford-Burnham Center for Chemical Genomics, 2006).
# The whole screen tested about 63,000 compounds, of which about 1,100 (1.7%) were called active. What follows is part of a selection rich in actives, with near analogues and random picks from the rest. Results with a measured potency or affinity are listed apart. Values without a mark were called inactive. Cut-off read from the data, not from the text of the source: active = cytotoxicity above about 50%; inactive = the rest.
# Assay: HPDE-C7 pancreatic duct cell viability loss – fluorescence, HTS (AID 430);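 note: cells exposed to compound for 48 hours before viability readout; 0% = vehicle and 100% = reference cytotoxic drug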
# Conditions: HPDE-C7 pancreatic duct cells viability, at 10 µM, stronger effect = higher value
row,SMILES,cytotoxicity
1,Oc1ccc(-c2nc3cnccn3c2Nc2ccc3c(c2)OCCO3)cc1,3.8%
2,COCCN1CSC(=S)N(Cc2ccco2)C1,50.6% (active)
3,COCCSc1nnc(NS(=O)(=O)Cc2ccccc2)s1,-1.4%
4,CCOc1ccc2[nH]c(=O)c(CN(CCO)C(=O)c3ccc(Br)cc3)cc2c1,6.1%
5,CCOC(=O)C1CCCN(C(=O)CCC(=O)Nc2ccc3nc(N4CCOCC4)cc(C)c3c2)C1 (stereo not given),9.9%
6,Cc1cc(C)c2nc(C(F)(F)F)nc(N3CCN(C(=O)c4ccco4)CC3)c2c1,3.3%
7,CCCCCC(=O)O[C@]1(C(C)=O)CC[C@H]2[C@@H]3CCC4=CC(=O)CC[C@]4(C)[C@H]3CC[C@@]21C,116% (active)
8,C=CCn1c2ccccc2c2nnc(SCCCn3c(=O)[nH]c4ccccc43)nc21,89.5% (active)
9,CCn1c(SCC(=O)N2CCCCC2)nnc1-c1ccc(S(=O)(=O)N2CCN(C)CC2)cc1,-22%
10,O=C(Nc1ccc2c(c1)OCCO2)C1CCN(S(=O)(=O)c2ccc(Br)s2)CC1,6.5%
11,COc1ccc2c(c1)c(C(O)CN1CCN(Cc3ccc4c(c3)OCO4)CC1)c(C)n2C (stereo not given),21.3%
12,CN(C)c1ccc2c(c1)OC(N)=C(C#N)C2c1cccc(F)c1 (stereo not given),62.6% (active)
13,CC(C)c1cc(C(=O)Nc2sc3c(c2C#N)CCC3)no1,17.6%
14,c1coc(CNc2nc(N3CCCCC3)nc3ccccc23)c1,25.2%
15,COc1ccc(-c2nc(-c3cccs3)c(-c3cccs3)[nH]2)cc1O,71.6% (active)
16,O=C(Nc1ccc(C(F)(F)F)cc1Cl)c1ccc(Cn2cc(Br)cn2)o1,63.2% (active)
17,COc1cc2c(cc1OC)C(/C(C#N)=N\O)=NC(C)(C)C2,13%
18,COC(=O)Cc1cc(=O)[nH]c(Nc2nc3ccccc3o2)n1,7.2%
19,CCCNC(=O)c1[nH]c(C)c(C(C)=O)c1C,2%
20,CCC(=NCCc1ccccc1)C1=C(O)CCC1=O,9.7%
21,Cc1ccccc1-n1c(SC/C(O)=C(\C#N)c2nc3ccccc3[nH]2)nnc1-c1ccncc1,-17.8%
22,CCn1c(=N)c(C(N)=O)cc2c(=O)n3cccc(C)c3nc21,3.5%
23,Cn1c(=O)c2c(ncn2CC(=O)N2CCN(c3ccc(F)cc3)CC2)n(C)c1=O,4.3%
24,CCCCCCc1cc2cc(C(=O)NC)c(=N)oc2cc1O,19.4%

row,SMILES,cytotoxicity
1,CCN(CC)c1ccc2cc(-c3nc4ccccc4n3C)c(=O)oc2c1,67% (active)
2,Cc1ccc2cc3c(N)c(C(=O)N4CCOCC4)sc3nc2c1,-0.1%
3,Cc1ccc2c(c1)CC1(CN2C)C(=O)OC2(CCCCC2)OC1=O,-5.7%
4,Cc1nc2sc3c(c2c(=O)o1)CCCC3,0%
5,O=C(Cn1cnc2c(nnn2Cc2ccccc2F)c1=O)OCc1ccccc1,-18.4%
6,CCOC(=O)c1c(NC(=O)c2cccs2)sc(C)c1CC,-2.4%
7,Cc1ccc(C(=O)CC(C(=O)O)n2ccc(C)n2)cc1 (stereo not given),4%
8,O=C1CCC(=O)N1OCCOc1ccc2c(c1)CCC2,-1.4%
9,Cn1nc(C(=O)Nc2ccc(S(=O)(=O)N3CCCCC3)cc2)ccc1=O,-4.3%
10,Cc1cc(C)c2c(=O)n(CC(=O)NCCCN3CCN(c4ccccc4F)CC3)sc2n1,88.5% (active)
11,O=C(Cc1ccccc1)N1CCC(C(=O)N2CCN(c3ccc(F)cc3)CC2)CC1,-6.7%
12,CCOC(=O)C1C(c2cccc(Cl)c2Cl)NC(=O)NC1(O)C(F)(F)F (stereo not given),-1.7%
13,Cc1ccc(NS(=O)(=O)c2cccc(C(=O)Nc3cc(C)on3)c2)cc1,-4.8%
14,Cc1ccc(Cl)cc1N1CCN(C(=O)c2cc3c(=O)n(C)c4ccccc4c3n2C)CC1,59.5% (active)
15,CCOc1cccc2cc(-c3nnc(-c4ccccc4)o3)c(=O)oc12,-14.9%
16,O=C(NCC(c1cccnc1)N1CCOCC1)c1cccs1 (stereo not given),-33.1%
17,CCc1cc2c(N3CCN(c4nnc(CC)s4)CC3)ncnc2s1,15.2%
18,O=C(c1ccco1)N1CCN(C(=O)c2cccc3c2C(=O)N(C2CCCCC2)C3)CC1,-10%
19,O=S(=O)(Nc1ccc2c(c1)OCO2)c1cccs1,15.6%
20,Cc1ccc(S(=O)(=O)Nc2nc3ccccc3nc2NCc2ccco2)cc1C,-2.8%
21,Cc1noc(C)c1COC(=O)CCN1c2ccccc2Sc2ccccc21,-8%
22,CCCC(=O)NC(c1ccco1)c1cc(Cl)c2cccnc2c1O (stereo not given),59.7% (active)
23,CCOC(=O)N1CCN(S(=O)(=O)c2ccc(C(=O)Nc3ccc(F)cc3F)cc2)CC1,58% (active)
24,Cc1ccc(C(=O)CC(C(=O)O)n2cccn2)cc1 (stereo not given),-3.1%

row,SMILES,cytotoxicity
1,CCN(c1cccc(C)c1)S(=O)(=O)c1ccc2c(c1)CCN2C(C)=O,46.6%
2,Nc1nnnn1/N=C/C=C/c1ccccc1,-7.1%
3,CCOc1cc2[nH]c(=S)n(CC3CCCN3CC)c(=O)c2cc1OCC (stereo not given),4.2%
4,CC(C)Cn1c(CN(C)Cc2ccccc2)nc2c1c(=O)n(C)c(=O)n2C,-6.6%
5,COc1ccc(C)cc1S(=O)(=O)N(CC(=O)N1CCOCC1)Cc1ccccc1,-1.7%
6,O=C(CCc1nc2ccccc2[nH]1)Nc1ccc2c(c1)OCO2,5.9%
7,CCCCOc1ccc(C(=O)OC2CC(C)N(C)CC2C)cc1 (stereo not given),61.9% (active)
8,CCNC(=O)NC(=O)C(C)Oc1ccc(C(=O)OC)cc1 (stereo not given),2.8%
9,COc1ccc(Cl)cc1S(=O)(=O)N1CCN(C(=O)c2cc(OC)c(OC)c(OC)c2)CC1,-17%
10,Cc1cc(C)c2nc(N)sc2c1,3.8%
11,CCC(Sc1nncn1C)C(=O)Nc1nnc(-c2ccccc2Cl)s1 (stereo not given),3.8%
12,O=S(=O)(NCCC1=CCCCC1)c1cccc2nsnc12,-4.7%
13,CCOC(=O)c1c(CN2CCN(CCO)CC2)n(C)c2cc(Br)c(OC)cc12,77% (active)
14,O=C(Nc1cccc(-c2nnc(-c3ccccc3)o2)c1)c1ccco1,-6.9%
15,O=C(Nc1cccc(NC(=O)N2CCN(c3ccccc3)CC2)c1)N1CCN(c2ccccc2)CC1,56.3% (active)
16,CCn1c(=O)cc(C(=O)OC)sc1=Nc1ccc(F)c(F)c1,17.4%
17,CC(C)(C)OC(=O)N1CCN(c2ccc(NC(=O)c3cc4ccccc4oc3=O)cc2)CC1,-30.1%
18,COc1cccc(-c2cc(C(=O)N3CCCc4ccccc43)no2)c1,-19.5%
19,COc1ccc(C2CC(=O)c3cnc(NC(=O)c4cc(OC)cc(OC)c4)nc3C2)cc1 (stereo not given),-16.4%
20,O=C(Nc1ccc(Oc2ccc(S(=O)(=O)N3CCOCC3)cn2)cc1)c1ccco1,2.4%
21,CCOC(=O)Nc1sc(=S)n(C)c1C,-8.2%
22,COc1ccccc1CC(=O)N1CCN(c2cccc(C(F)(F)F)c2)CC1,-10.2%
23,COc1ccc(C(=O)c2ccc(N3CCOCC3)cc2)c(OC)c1,7.3%
24,CSc1cccc(-n2cc(-c3ccc4c(c3)OCO4)[nH]c2=O)c1,52.8% (active)

row,SMILES,cytotoxicity
1,c1ccc(CN2CCN(c3ncnc4c3[nH]c3ccccc34)CC2)cc1,15.2%
2,Cc1occc1C(=O)NCc1ccc2c(c1)OCO2,42.9%
3,CCOc1ccc(N(CC(N)=O)S(=O)(=O)c2ccc(F)cc2)cc1,-0.6%
4,Cc1ccc2cccc(OC(=O)c3ccc4c(c3)OCCO4)c2n1,53% (active)
5,O=C(c1ccco1)N1CCN(C(c2ccccc2)c2nnnn2Cc2cccs2)CC1 (stereo not given),7.3%
6,CCOC(=O)C1=C(C)NC(SCC(=O)Nc2cc(C)on2)=C(C#N)C1c1cccs1 (stereo not given),10.6%
7,O=C(OCC(=O)N1CCN(C(=O)c2ccco2)CC1)c1ccccc1C(=O)c1ccc(Cl)cc1,-5%
8,CC(C)Cn1c(=O)c(C(=O)Nc2cnccn2)c(O)c2ccccc21,29.3%
9,CCN(CC)c1ccc(-c2nn3c(-c4cccnc4)nnc3s2)cc1,43.2%
10,O=C(Cn1nnc2ccccc2c1=O)NC1CCCc2ccccc21 (stereo not given),-10.4%
11,Cc1onc(-c2ccccc2Cl)c1C(=O)Oc1cc(N)n(S(=O)(=O)c2ccc(F)cc2)n1,32.7%
12,O=C(Nc1ccc2c(c1)OCO2)Oc1ccccc1,-9.1%
13,Cc1cc(-c2csc(NC(=O)c3ccc(=O)n(C)n3)n2)c(C)n1CC1CCCO1 (stereo not given),-8.1%
14,CC1=C(C)SC(=C(C#N)c2nnc(N3CCOCC3)n2-c2ccccc2)S1,23.4%
15,Cn1c(=O)c2c(-c3ccccc3)n(CCCN3CCOCC3)cc2n(C)c1=O,-14%
16,Cc1ccc(C2C(C#N)=C(N)Oc3nc(-c4ccccc4)[nH]c32)o1 (stereo not given),-2.4%
17,c1ccc2c(SCc3cn4cccnc4n3)ncnc2c1,13.3%
18,COC(=O)c1ccc(NS(=O)(=O)c2ccc(OC)cc2)cc1,2%
19,CC(C)CSc1nc2c(c(=O)[nH]c(=O)n2C)n1CC(O)COc1cccc2ccccc12 (stereo not given),68.7% (active)
20,Cc1cc(NCCCN2CCOCC2)n2ncc(-c3ccc(Cl)cc3)c2n1,11.9%
21,O=C(NC1=NCCS1)Nc1ccccc1,1.2%
22,COc1ccc(OC)c(Nc2nc(-c3sc(C)nc3C)cs2)c1,7.9%
23,O=C(Nc1cc(C(F)(F)F)ccc1N1CCOCC1)c1ccco1,1.1%
